This note sets out measurements from PubChem BioAssay (NCATS).

Records with an inconclusive call do not appear. Entries that show only a call come without a potency. Activity calls are given as the source filed them. Calls follow the shape of the dose curve; as a rule, active = well fitted inhibition curve with a large enough effect; inconclusive = small, poorly fitted or top-dose-only effect; inactive = flat fitted curve, though single readings scatter.
Potency is read from the fitted curve at half-maximal effect.

This assay relates to Dd2. Description: qHTS profiling for inhibitors of Plasmodium falciparum proliferation (AID 504749). Also: nearly all actives have a fitted effect of over 60% in size. The note with it: P. falciparum in erythrocytes, SYBR Green DNA, 72 h; series mostly up to 28.7 µM. In a few lines: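 SYBR Green fluorescence of parasite DNA, read after lysis and overnight dark incubation, measured growth over 72 h in erythrocyte culture at 0.3% parasitemia and 2.5% hematocrit. Data normalised to DMSO and 0.29 uM artemisinin, with plate-drift correction.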
With `CC(C)C(=O)Nc1ccc([N+](=O)[O-])c(C(F)(F)F)c1`, the Potency entry was “inactive”.
Next, `NC(=O)NO`: “inactive”; `CCOC(=O)C(C)(C)Oc1ccc(Cl)cc1`: “inactive”; `Cc1cn([C@H]2C[C@H](N=[N+]=[N-])[C@@H](CO)O2)c(=O)[nH]c1=O`: “inactive”.
Next, `Cc1cc(C(C)(C)C)c(O)c(C)c1CC1=NCCN1`: “inactive”.
Regarding `NS(=O)(=O)c1cc2c(cc1Cl)NCNS2(=O)=O`, the Potency entry is “inactive”.
Next, `CCOC(=O)c1ncn2c1CN(C)C(=O)c1cc(F)ccc1-2`: “inactive”.
Next, `COC(=O)Nc1nc2ccc(C(=O)c3cccs3)cc2[nH]1`: “inactive”.
For the compound `Clc1ccc2nsnc2c1NC1=NCCN1`, the Potency result is “inactive”.
Next, `Cn1c(=O)c2c(ncn2C)n(C)c1=O`: “inactive”; `CC(C)Cc1ccc(C(C)C(=O)O)cc1` (stereo not drawn): “inactive”.
As for `Cn1cnc2c1c(=O)[nH]c(=O)n2C`, the Potency entry is “inactive”.
Next, `Cn1c(=O)c2[nH]cnc2n(C)c1=O`: “inactive”.
Next, `NCCCCCC(=O)O`: “inactive”; `CC(C)(Oc1ccc(C2CC2(Cl)Cl)cc1)C(=O)O` (stereo not drawn): “inactive”; `CN1C(C(=O)Nc2ccccn2)=C(O)c2ccccc2S1(=O)=O`: “inactive”.
Then `N[C@@H](Cc1c[nH]c2ccc(O)cc12)C(=O)O`, with “inactive”; and `COc1cc2c(c(OC)c1OC)-c1ccc(OC)c(=O)cc1[C@@H](NC(C)=O)CC2`, with “inactive”; and `Cc1cc(C(C)(C)C)cc(C)c1CC1=NCCN1`, with “inactive”.
On to `Cc1cnc(C(=O)NCCc2ccc(S(=O)(=O)NC(=O)NC3CCCCC3)cc2)cn1`, for which the Potency result was “inactive”.
Then `CN1CCN2c3ccccc3Cc3ccccc3C2C1` (stereo not drawn), with “inactive”; and `Nc1nnc(-c2cccc(Cl)c2Cl)c(N)n1`, with “inactive”; and `CC[N+](CC)(CC)CCOc1cccc(OCC[N+](CC)(CC)CC)c1OCC[N+](CC)(CC)CC`, with “inactive”.
For `Cc1ccc(C(=O)Nc2ccc(S(=O)(=O)O)c3cc(S(=O)(=O)O)cc(S(=O)(=O)O)c23)cc1NC(=O)c1cccc(NC(=O)Nc2cccc(C(=O)Nc3cc(C(=O)Nc4ccc(S(=O)(=O)O)c5cc(S(=O)(=O)O)cc(S(=O)(=O)O)c45)ccc3C)c2)c1`, the Potency entry is “inactive”.
Take `CS(=O)(=O)Nc1ccc([N+](=O)[O-])cc1Oc1ccccc1`: the Potency entry was “inactive”.
As for `CC(=O)OCC(CCn1cnc2cnc(N)nc21)COC(C)=O`, the Potency result was “inactive”.
Then `C[C@](N)(Cc1ccc(O)c(O)c1)C(=O)O`, with “inactive”.
Then `COc1ccccc1OCC(O)CN1CCN(CC(=O)Nc2c(C)cccc2C)CC1` (stereo not drawn), with “inactive”.
Next, `Cc1cn([C@H]2C=C[C@@H](CO)O2)c(=O)[nH]c1=O`: “inactive”.
As for `Clc1ccccc1C(c1ccccc1)(c1ccccc1)n1ccnc1`, the Potency is 708 nM (active).
Next, `CC(C)(C)C(=O)Oc1ccc(S(=O)(=O)Nc2ccccc2C(=O)NCC(=O)O)cc1`: “inactive”; `NC(=O)OCC(COC(N)=O)c1ccccc1`: “inactive”; `COc1ccccc1N1CCN(CC(O)COc2cccc3ccccc23)CC1` (stereo not drawn): “inactive”.
Next, `O=c1c(-c2ccc(O)cc2)coc2cc(O)cc(O)c12`: “inactive”; `CCCNCC(O)COc1ccccc1C(=O)CCc1ccccc1` (stereo not drawn): 1000 nM (active); `NCCc1cnc[nH]1`: “inactive”.
Next, `CN(C)c1nc(N(C)C)nc(N(C)C)n1`: “inactive”.
For the compound `CC(C)NCC(O)c1ccc(O)c(O)c1` (stereo not drawn), the Potency result was “inactive”.
